Measured values reported in PubChem BioAssay (Tox21).
Results filed as inconclusive are left out. Entries that show only a call come without a potency. Active and inactive are the calls of the source. Unless noted, calls come from the whole dose curve.

Key:
[1] = Nuclear factor erythroid 2-related factor 2/antioxidant responsive element (Nrf2/ARE) small molecule agonists: qHTS cell viability counter screen in human keratinocytes (AID 1919968; active = well fitted curve in the direction sought with a large enough effect in the repeat runs; an effect the other way counts as inactive or inconclusive; note: nearly all actives have a fitted effect of over 55% in size; note: potency is the fitted concentration of half-maximal effect)
Outline: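 In human HaCaT keratinocytes stably expressing an ARE-driven luciferase, compound exposure lasted 23 h at 37 C under 5% CO2. Viable cells are quantified with a protease-based fluorogenic reagent (CellTiter-Fluor) read 1 h after addition.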

[2] = molecular target: Gonadotropin-releasing hormone receptor (Homo sapiens) (UniProt P30968); assay: Human gonadotropin-releasing hormone receptor (GnRHR) small molecule agonists, calcium flux assay in GnRHR-HEK293 cells (AID 1920063); note: nearly all actives have a fitted effect of over 35% in size
Outline: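 Intracellular calcium rise is the read-out: engineered human GnRHR HEK293 cells, dye-loaded, are exposed to DMSO-dissolved compounds and fluorescence at Ex/Em 480/540 is tracked for 3 min.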

[3] = molecular target: KiSS-1 receptor (Homo sapiens) (UniProt Q969F8); assay: Human kisspeptin (KISS1R) small molecule agonists, calcium flux assay in KISS1R-HEK293 cells (AID 1920064; active = well fitted curve in the direction sought with a large enough effect in the repeat runs; an effect the other way counts as inactive or inconclusive)
Outline: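 Concentration-response testing used 15 concentrations in triplicate on human KISS1R-expressing HEK293 cells. Calcium-dependent fluorescence (Ex/Em 480/540) was followed kinetically for 3 min after compound transfer.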

[4] = G protein-coupled receptor (GPCR) small molecule agonists, calcium flux assay: HEK293 wild type cell line counter screen (AID 1920065)
Outline: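 Fluorescence intensity signals activation. After overnight (18 h) culture and a 1 h calcium dye load at 37 C, compounds are added by pin tool and the plate read at 480/540 nm for 3 min in 1 s steps.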

[5] = p53 small molecule agonists, cell-based qHTS assay with human liver microsomes (AID 1963577);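 note: p53 response element beta-lactamase reporter cells with liver microsomes plus NADPH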
Outline: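 16 h, 37 C exposure of p53RE-bla cells to compounds with human liver microsomes and NADPH (0.5 mg/mL final each); detection via LiveBLAzer mixture, 2 h dark at room temperature.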

[6] = p53 small molecule agonists, cell-based qHTS assay with rat liver microsomes (AID 1963578)
Outline: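 With rat liver microsomes and NADPH present (0.5 mg/mL final each), p53RE-bla cells are treated with compound for 16 h at 37 C. LiveBLAzer detection mixture is then applied for 2 h at room temperature in the dark.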

[7] = molecular target: 5-hydroxytryptamine receptor 2A (Homo sapiens) (UniProt P28223); assay: 5-hydroxytryptamine receptor 2A (HTR2A) small molecule antagonists, cell-based qHTS assay (AID 1963586); note: nearly all actives have a fitted effect of over 45% in size; note: potency is the fitted concentration of half-maximal effect
Outline: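 CHO cells stably expressing human HTR2A were plated for 18 h at 37 C, then loaded with calcium dye for 1 h. Compounds were preincubated 5 min at room temperature before DOI (4 nM solution) was added. Kinetic fluorescence was read for 3 min.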

[8] = molecular target: Muscarinic acetylcholine receptor M1 (Homo sapiens) (UniProt P11229); assay: Cholinergic receptor muscarinic 1 (CHRM1) small molecule antagonists, cell-based qHTS assay (AID 1963588); note: nearly all actives have a fitted effect of over 40% in size; note: potency is the fitted concentration of half-maximal effect
Outline: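 Compounds were tested at 15 concentrations in three independent runs. Dye-loaded CHRM1-CHO cells were exposed 5 min at room temperature before stimulation by acetylcholine added at 50nM. Intracellular calcium was read kinetically on FDSS for 3 min.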

[9] = molecular target: Muscarinic acetylcholine receptor M1 (Homo sapiens) (UniProt P11229); assay: Cholinergic receptor muscarinic 1 (CHRM1) small molecule agonists, cell-based qHTS assay (AID 1963589); note: nearly all actives have a fitted effect of over 35% in size
Outline: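 Fluorescent calcium dye reports M1 activation in stably transfected CHO cells. Compounds, 15 concentrations, added after 1 h dye loading at 37 C; kinetic reading at 1 sec intervals.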

[10] = cAMP Responsive Elements (CRE) small molecule agonists, cell-based qHTS assay (AID 1963590)
Outline: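 Compound exposure lasted 3 h at 37 C/5% CO2 in CRE-bla HEK 293T cells grown in assay medium with 10% dialyzed FBS and 25 mM HEPES. Reporter signal came from LiveBLAzer B/G FRET substrate, 2 h, room temperature.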

[11] = cAMP Responsive Elements (CRE) small molecule antagonists, cell-based qHTS assay (AID 1963591; active = well fitted inhibition curve with a large enough effect in the signal ratio in the repeat runs, not every such curve was filed as active; the % refers to the signal ratio)
Outline: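 Stimulation used NKH477 at a final 0.25 uM for 3 h in compound-treated CRE-bla HEK293T cells, seeded 18 h beforehand. Reporter activity was measured with LiveBLAzer B/G FRET substrate after 2 h at room temperature.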

[12] = molecular target: Beta-2 adrenergic receptor (Homo sapiens) (UniProt P07550); assay: Adrenergic beta2 receptor (ADRB2) small molecule antagonists, cell-based qHTS assay (AID 1963592); note: nearly all actives have a fitted effect of over 50% in size; note: potency is the fitted concentration of half-maximal effect
Outline: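 Assay format: CHO-ADRB2 cells, 18-20hr seeding at 37C/5% CO2, then compound plus 1nM isoproterenol agonist mix for 0.5hr RT. Homogeneous time-resolved fluorescence cAMP detection after 1hr, expressed as 665/615 nm ratio.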

[13] = molecular target: Beta-2 adrenergic receptor (Homo sapiens) (UniProt P07550); assay: Adrenergic beta2 receptor (ADRB2) small molecule agonists, cell-based qHTS assay (AID 1963593);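 note: CHO cells stably overexpressing human ADRB2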
Outline: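 CHO cells stably over-expressing ADRB2 were plated overnight at 37C, then dosed with compounds plus a stimulation mix containing 100uM IBMX and 25uM Ro-20-1724 for 0.5hr at room temperature. cAMP was measured by HTRF competition, 1hr.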

[14] = molecular target: D(2) dopamine receptor (Homo sapiens) (UniProt P14416); assay: Dopamine D2 receptor (DRD2) small molecule agonists, cell-based qHTS assay (AID 1963594); note: nearly all actives have a fitted effect of over 35% in size; note: potency is the fitted concentration of half-maximal effect
Outline: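 cAMP accumulation in DRD2-HEK293 cells measured by HTRF after 1 h detection; compounds added 10 min before NKH477 (200nM […]) forskolin-analogue stimulation, 30 min at room temperature, with Ro20-1724 present at 0.1 mM final.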

[15] = molecular target: D(2) dopamine receptor (Homo sapiens) (UniProt P14416); assay: Dopamine D2 receptor (DRD2) small molecule antagonists, cell-based qHTS assay (AID 1963595; active = well fitted inhibition curve with a large enough effect in the signal ratio in the repeat runs, with a control signal flat; the % refers to the signal ratio; note: potency is the fitted concentration of half-maximal effect)
Outline: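 DRD2-HEK293; 0.1 mM Ro20-1724; cpd 10 min RT; NKH477 200 nM + quinpirole 12 nM, 30 min RT; HTRF cAMP (cAMP-d2/anti-cAMP cryptate), 665/620 nm ratio after 1 h.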

[16] = p53 small molecule agonists, cell-based qHTS assay with rat liver microsomes: qHTS cell viability counter screen (AID 1963580); note: nearly all actives have a fitted effect of over 45% in size; note: potency is the fitted concentration of half-maximal effect
Outline: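 Cytotoxicity counter screen: intracellular ATP read by CellTiter-Glo luminescence in the p53 reporter wells. HCT-116 p53RE-bla cells were treated for 16 h at 37 C alongside rat liver microsomes and NADPH, each 0.5 mg/mL final.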

[17] = p53 small molecule agonists, cell-based qHTS assay with human liver microsomes: qHTS cell viability counter screen (AID 1963579); note: nearly all actives have a fitted effect of over 45% in size
Outline: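 In this multiplexed counter screen, the reporter plates were subsequently treated with CellTiter-Glo so that cell viability, reflected by luminescence, could be recorded for p53RE-bla cells dosed 16 h with compounds under microsomal activation (HLM and NADPH).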

[18] = p53 small molecule agonists, cell-based qHTS assay: qHTS cell viability counter screen (AID 1963581); note: nearly all actives have a fitted effect of over 45% in size
Outline: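 Luminescence from CellTiter-Glo, reflecting ATP content, serves as the cytotoxicity measure; it is taken after the 2 h reporter substrate step in HCT-116 p53RE-bla cells dosed for 16 h at 37 C.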

[19] = p53 small molecule agonists, cell-based qHTS assay (AID 1963582; active = well fitted activation curve with a large enough effect in the signal ratio in the repeat runs, not every such curve was filed as active; the % refers to the signal ratio)
Outline: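 After plating, p53RE-bla cells sat 5 h in the incubator; compounds or DMSO vehicle were pinned in; a 16 h incubation at 37 C followed; FRET substrate was added and, 2 h later at RT, fluorescence was measured.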

[20] = molecular target: 5-hydroxytryptamine receptor 2A (Homo sapiens) (UniProt P28223); assay: 5-hydroxytryptamine receptor 2A (HTR2A) small molecule agonists, cell-based qHTS assay (AID 1963587); note: nearly all actives have a fitted effect of over 30% in size; note: potency is the fitted concentration of half-maximal effect
Outline: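 Kinetic calcium-flux fluorescence (2 min, 1 sec intervals) after compound addition in agonist mode. HTR2A-CHO cells were cultured 18 h, then dye-loaded 1 h at 37 C.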

Chain of 5-hydroxytryptamine receptor 2A (Homo sapiens) (P28223 whole entry, looked up): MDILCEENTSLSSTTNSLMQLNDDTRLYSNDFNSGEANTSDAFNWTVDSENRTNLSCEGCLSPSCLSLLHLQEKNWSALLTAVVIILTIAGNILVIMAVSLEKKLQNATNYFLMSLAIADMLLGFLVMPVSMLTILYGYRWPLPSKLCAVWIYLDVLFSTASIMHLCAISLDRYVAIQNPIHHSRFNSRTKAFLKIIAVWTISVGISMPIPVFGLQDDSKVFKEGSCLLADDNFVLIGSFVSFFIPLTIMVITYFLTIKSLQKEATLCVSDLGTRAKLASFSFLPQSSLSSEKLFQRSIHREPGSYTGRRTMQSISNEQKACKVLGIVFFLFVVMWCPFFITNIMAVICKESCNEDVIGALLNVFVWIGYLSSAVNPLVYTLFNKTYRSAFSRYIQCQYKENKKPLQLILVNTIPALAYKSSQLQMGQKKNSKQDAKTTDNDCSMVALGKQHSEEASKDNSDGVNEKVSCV
Chain of Gonadotropin-releasing hormone receptor (Homo sapiens) (P30968 whole entry, looked up): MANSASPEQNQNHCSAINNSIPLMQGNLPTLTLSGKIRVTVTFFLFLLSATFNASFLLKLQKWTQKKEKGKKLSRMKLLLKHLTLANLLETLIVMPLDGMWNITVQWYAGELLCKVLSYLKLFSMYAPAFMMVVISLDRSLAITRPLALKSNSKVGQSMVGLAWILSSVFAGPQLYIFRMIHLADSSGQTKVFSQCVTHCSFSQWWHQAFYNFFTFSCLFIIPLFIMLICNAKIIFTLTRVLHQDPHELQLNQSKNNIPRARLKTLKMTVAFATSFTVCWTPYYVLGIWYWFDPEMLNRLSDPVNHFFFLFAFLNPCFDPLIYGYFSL
Chain of D(2) dopamine receptor (Homo sapiens) (P14416 whole entry, looked up): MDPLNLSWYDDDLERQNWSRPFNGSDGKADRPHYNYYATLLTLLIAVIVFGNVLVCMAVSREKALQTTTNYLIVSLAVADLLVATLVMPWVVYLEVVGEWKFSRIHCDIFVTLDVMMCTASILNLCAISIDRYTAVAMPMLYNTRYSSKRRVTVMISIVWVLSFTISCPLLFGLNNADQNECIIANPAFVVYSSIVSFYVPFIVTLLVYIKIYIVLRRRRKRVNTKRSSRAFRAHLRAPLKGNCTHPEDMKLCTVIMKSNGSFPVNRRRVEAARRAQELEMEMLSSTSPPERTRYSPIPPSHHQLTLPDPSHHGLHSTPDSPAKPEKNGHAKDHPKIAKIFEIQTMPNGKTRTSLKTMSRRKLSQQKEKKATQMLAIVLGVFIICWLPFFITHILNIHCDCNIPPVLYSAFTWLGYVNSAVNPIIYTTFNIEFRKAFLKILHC
Chain of KiSS-1 receptor (Homo sapiens) (Q969F8 whole entry, looked up): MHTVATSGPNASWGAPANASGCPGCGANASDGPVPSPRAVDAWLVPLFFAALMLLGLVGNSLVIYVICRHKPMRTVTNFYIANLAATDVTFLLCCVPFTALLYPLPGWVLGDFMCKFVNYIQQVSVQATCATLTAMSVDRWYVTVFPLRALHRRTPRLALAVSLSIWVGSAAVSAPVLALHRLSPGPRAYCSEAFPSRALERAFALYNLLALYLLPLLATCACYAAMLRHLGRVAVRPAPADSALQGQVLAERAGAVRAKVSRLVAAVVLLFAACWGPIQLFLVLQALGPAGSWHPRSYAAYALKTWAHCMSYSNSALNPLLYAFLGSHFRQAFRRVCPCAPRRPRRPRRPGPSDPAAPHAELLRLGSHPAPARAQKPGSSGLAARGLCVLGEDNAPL
Chain of Beta-2 adrenergic receptor (Homo sapiens) (P07550 whole entry, looked up): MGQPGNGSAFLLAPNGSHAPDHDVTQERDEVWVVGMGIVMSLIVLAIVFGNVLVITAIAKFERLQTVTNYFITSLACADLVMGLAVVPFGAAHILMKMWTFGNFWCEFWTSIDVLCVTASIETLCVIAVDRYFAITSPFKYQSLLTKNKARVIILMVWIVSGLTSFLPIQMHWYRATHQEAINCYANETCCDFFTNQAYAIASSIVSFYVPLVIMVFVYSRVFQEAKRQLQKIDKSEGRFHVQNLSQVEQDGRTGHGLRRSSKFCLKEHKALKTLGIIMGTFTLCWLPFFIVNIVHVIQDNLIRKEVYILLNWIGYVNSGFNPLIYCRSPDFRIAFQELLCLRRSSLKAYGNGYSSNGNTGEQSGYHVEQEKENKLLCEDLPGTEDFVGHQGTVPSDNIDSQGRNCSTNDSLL
Chain of Muscarinic acetylcholine receptor M1 (Homo sapiens) (P11229 whole entry, looked up): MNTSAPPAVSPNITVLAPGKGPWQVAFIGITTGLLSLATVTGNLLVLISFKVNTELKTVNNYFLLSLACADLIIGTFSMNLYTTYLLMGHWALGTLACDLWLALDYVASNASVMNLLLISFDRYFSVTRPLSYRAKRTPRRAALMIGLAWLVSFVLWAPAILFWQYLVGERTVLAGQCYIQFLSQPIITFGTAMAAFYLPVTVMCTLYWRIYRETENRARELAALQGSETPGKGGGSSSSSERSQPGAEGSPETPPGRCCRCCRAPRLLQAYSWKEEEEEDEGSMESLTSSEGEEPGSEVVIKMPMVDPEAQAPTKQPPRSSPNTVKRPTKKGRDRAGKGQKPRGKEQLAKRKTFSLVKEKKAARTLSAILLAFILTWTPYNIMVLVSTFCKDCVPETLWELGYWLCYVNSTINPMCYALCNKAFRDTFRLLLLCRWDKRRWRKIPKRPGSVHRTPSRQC

Row | SMILES | Potency [1] | Potency [2] | Potency [3] | Potency [4] | Potency [5] | Potency [6] | Potency [7] | Potency [8] | Potency [9] | Potency [10] | Potency [11] | Potency [12] | Potency [13] | Potency [14] | Potency [15] | Potency [16] | Potency [17] | Potency [18] | Potency [19] | Potency [20]
1 | CC[C@]12CCCN3CCc4c(n(c5ccccc45)C(=O)C1)[C@@H]32 | inactive | inactive | inactive | inactive | inactive | inactive | inactive | inactive | inactive | inactive | inactive | inactive | inactive | inactive | inactive | – | – | – | – | –
2 | CO[C@@H]1[C@@H](OC)[C@H](C)[C@@](O)(CC(=O)O)O[C@H]1[C@H](C)[C@H]1O[C@@]2(CC[C@@](C)([C@H]3CC[C@@](C)([C@@H]4O[C@@H]([C@H]5O[C@](C)(O)[C@H](C)C[C@@H]5C)C[C@@H]4OC4C[C@H](OC)[C@@H](OC)[C@H](C)O4)O3)O2)C[C@H](O)[C@H]1C (stereo partly drawn) | 0.237 µM (active) | inactive | inactive | inactive | inactive | inactive | – | – | – | inactive | – | inactive | inactive | inactive | – | inactive | – | – | – | –
3 | CCc1ccc2c(c1)C(=O)c1ccccc1C2=O | inactive | inactive | inactive | inactive | inactive | inactive | – | inactive | inactive | – | – | inactive | inactive | inactive | inactive | – | inactive | inactive | inactive | inactive
4 | COc1ccc(C2CNC(=O)C2)cc1OC1CCCC1 (stereo not drawn) | inactive | inactive | inactive | inactive | inactive | inactive | inactive | inactive | inactive | inactive | inactive | inactive | inactive | – | inactive | inactive | – | inactive | inactive | inactive
5 | CC(C)COC(=O)CC(C(=O)OCC(C)C)S(=O)(=O)O (stereo not drawn) | inactive | inactive | inactive | inactive | inactive | – | – | inactive | inactive | inactive | inactive | inactive | – | inactive | inactive | inactive | inactive | inactive | inactive | inactive
6 | CC(C)c1cccc(C(C)C)c1NC(=O)NS(=O)(=O)c1cc(C(C)(C)O)co1 | inactive | inactive | inactive | inactive | inactive | inactive | inactive | inactive | inactive | inactive | inactive | – | inactive | inactive | inactive | inactive | – | inactive | inactive | inactive
7 | CCOC(=O)c1ccc(C2CCC(NC[C@H](O)COc3ccc(O)c(NS(C)(=O)=O)c3)CC2)cc1 (stereo partly drawn) | 56.4 µM (active) | inactive | inactive | inactive | inactive | inactive | inactive | 8.69 µM (active) | inactive | – | – | 7.96 µM (active) | – | 0.0796 µM (active) | inactive | – | inactive | inactive | – | inactive
8 | CN1CCN(c2ccccc2/C=C2\SCCN(c3ccc(Cl)c(Cl)c3)C2=O)CC1 | 43.3 µM (active) | inactive | inactive | inactive | – | inactive | inactive | 7.48 µM (active) | inactive | inactive | inactive | 0.77 µM (active) | – | – | 54.5 µM (active) | 45.8 µM (active) | inactive | inactive | inactive | –
9 | NC1=NCC2c3ccccc3Cc3ccccc3N12 (stereo not drawn) | inactive | inactive | inactive | inactive | inactive | – | – | inactive | inactive | inactive | – | inactive | – | 4.92 µM (active) | inactive | inactive | inactive | – | inactive | inactive
10 | Cc1oc(-c2ccccc2)nc1CCOc1cccc2c1ccn2CCC(=O)O | inactive | inactive | inactive | inactive | – | inactive | inactive | inactive | inactive | – | – | inactive | – | inactive | inactive | inactive | – | inactive | – | –
11 | CCCC(CCC)(C(=O)OCC)C(=O)OCC | inactive | inactive | inactive | inactive | – | inactive | 3.26 µM (active) | inactive | – | inactive | inactive | inactive | – | – | inactive | inactive | inactive | inactive | inactive | 1.69 µM (active)
12 | [Cl][Au]([Cl])[Cl] | 3.06 µM (active) | inactive | inactive | inactive | inactive | – | inactive | inactive | inactive | – | – | inactive | inactive | inactive | inactive | – | – | – | – | inactive
13 | CN1C(=O)c2ccccc2C1=O | inactive | inactive | inactive | inactive | inactive | – | inactive | – | inactive | inactive | inactive | 54.5 µM (active) | – | – | inactive | – | inactive | inactive | inactive | inactive
14 | Brc1ccccc1-c1ccccc1 | inactive | inactive | inactive | inactive | – | inactive | 17.8 µM (active) | inactive | inactive | – | inactive | inactive | – | – | inactive | – | – | – | inactive | –
15 | FC1(F)C(F)(F)C(F)(F)C2(F)C(F)(F)C(F)(F)C(F)(F)C(F)(F)C2(F)C1(F)F (stereo not drawn) | inactive | inactive | inactive | inactive | – | inactive | inactive | inactive | inactive | inactive | inactive | inactive | inactive | – | inactive | inactive | inactive | inactive | inactive | inactive
16 | O=C(CS(=O)Cc1ccco1)NC/C=C\COc1cc(CN2CCCCC2)ccn1 (stereo not drawn) | inactive | inactive | inactive | inactive | – | inactive | inactive | inactive | inactive | inactive | inactive | inactive | inactive | inactive | inactive | inactive | inactive | – | – | inactive
17 | C(=C\c1ccccc1)/CN1CCN(C(c2ccccc2)c2ccccc2)CC1 | 13.3 µM (active) | inactive | inactive | inactive | inactive | – | – | – | – | – | – | inactive | – | inactive | – | inactive | inactive | inactive | inactive | –
18 | CC1=C(C/C=C(\C)CCC[C@H](C)CCC[C@H](C)CCCC(C)C)C(=O)c2ccccc2C1=O | inactive | inactive | inactive | inactive | – | inactive | inactive | inactive | inactive | inactive | inactive | inactive | – | inactive | – | inactive | inactive | inactive | inactive | inactive
